Laboratory results from PubChem BioAssay (NCI).
This is part of a sample that, as a whole, favours compounds with a hit. Of some 79,000 tested, about 15% had one in any assay. Activity calls are given as the source filed them. Rule as the data show it: active = growth inhibition above about 70%; inactive = the rest.

Experiments:
[1] = NCI Yeast Anticancer Drug Screen. Data for the rad52 strain (AID 147);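 also: 0% = growth of vehicle-treated control cultures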; conditions: S. cerevisiae rad52 mutant growth inhibition, hits give high values
Outline: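 Here a repair-compromised yeast strain receives each compound; its growth is then quantified and normalised to vehicle-only controls.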

[2] = NCI Yeast Anticancer Drug Screen. Data for the wt1 strain (AID 149);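 also: 0% = growth of vehicle-treated wt1 cultures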; conditions: S. cerevisiae wt1 strain (SPY 50644) growth inhibition, hits give high values
Outline: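 Using yeast strain wt1, compound-induced growth inhibition was determined against vehicle-treated cultures.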

[3] = NCI Yeast Anticancer Drug Screen. Data for the rad50EPP+ strain (AID 151);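 also: 0% = growth of vehicle-treated control cultures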; conditions: S. cerevisiae rad50 mutant strain, hits give high values
Outline: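 Read-out is yeast growth inhibition relative to vehicle; cells used were the rad50EPP+ strain.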

[4] = NCI Yeast Anticancer Drug Screen. Data for the mgt1 strain (AID 153); conditions: S. cerevisiae mgt1 mutant growth inhibition, hits give high values
Outline: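 Measured: inhibition of mgt1 yeast growth by compound, normalized to vehicle-treated cultures.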

[5] = NCI Yeast Anticancer Drug Screen. Data for the rad50 strain (AID 155);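 also: 0% = growth of vehicle-only cultures of the same strain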; conditions: S. cerevisiae rad50 strain growth inhibition, hits give high values
Outline: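 Relative growth inhibition (compound vs vehicle) was measured in yeast with a defined repair-gene alteration.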

[6] = NCI Yeast Anticancer Drug Screen. Data for the mec2-1 strain (AID 157); conditions: S. cerevisiae mec2-1 strain, hits give high values
Outline: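 Using mec2-1 yeast: add compound, measure growth, express inhibition versus vehicle-treated cultures.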

[7] = NCI Yeast Anticancer Drug Screen. Data for the rad14 strain (AID 159);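 also: 0% = growth of vehicle-treated control cultures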; conditions: S. cerevisiae rad14 strain growth inhibition, hits give high values
Outline: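 Screen for anticancer potential: a yeast strain altered in DNA damage repair is grown with compound, and reduced growth is quantified against vehicle controls.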

[8] = NCI Yeast Anticancer Drug Screen. Data for the sgs1 mgt1 strain (AID 161);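 also: 0% = growth of cultures given vehicle only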; conditions: S. cerevisiae sgs1 mgt1 strain, hits give high values
Outline: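 Percent growth inhibition was derived by comparing compound-exposed mutant yeast with vehicle-exposed cultures. The strain carries alterations in DNA damage repair.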

[9] = NCI Yeast Anticancer Drug Screen. Data for the CLN2oe strain (AID 163);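 also: 0% = growth of vehicle-only control cultures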; conditions: S. cerevisiae CLN2oe strain, hits give high values
Outline: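 Whole-cell yeast growth assay. A strain engineered for altered cell-cycle control received compound, and inhibition relative to vehicle-treated cultures was recorded.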

[10] = NCI Yeast Anticancer Drug Screen. Data for the cln2 rad14 strain (AID 165);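 also: 0% = growth equal to vehicle treated cultures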; conditions: S. cerevisiae cln2 rad14 strain, hits give high values
Outline: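 Yeast strain cln2 rad14, bearing defects in cell cycle control and DNA repair, serves as the test system; values reflect growth inhibition compared with vehicle.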

[11] = NCI Yeast Anticancer Drug Screen. Data for the bub3 strain (AID 167); conditions: S. cerevisiae bub3 mutant strain, hits give high values
Outline: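 Screening used yeast with an engineered genetic alteration affecting cell cycle control. Compound-exposed cultures were compared with vehicle cultures, and reduced growth was taken as inhibition.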

[12] = NCI Yeast Anticancer Drug Screen. Data for the wt2 strain (AID 169);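 also: 0% = growth of vehicle-treated yeast cultures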; conditions: S. cerevisiae wt2 strain growth inhibition, hits give high values
Outline: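 Treated yeast vs. vehicle-treated yeast: growth inhibition determined.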

[13] = NCI Yeast Anticancer Drug Screen. Data for the sgs1 strain (AID 173);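 also: 0% = growth of vehicle-only control cultures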; conditions: S. cerevisiae sgs1 mutant, hits give high values
Outline: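 A genetically defined yeast mutant is incubated with the test compound, and its growth is compared to that of the same strain given vehicle.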

[14] = NCI Yeast Anticancer Drug Screen. Data for the mlh1 rad18 strain (AID 175); conditions: S. cerevisiae mlh1 rad18 strain growth inhibition, hits give high values
Outline: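 Steps: expose repair-defective yeast to compound; measure growth; express inhibition against vehicle-treated controls.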

[15] = NCI Yeast Anticancer Drug Screen. Data for the rad18 strain (AID 177); conditions: S. cerevisiae rad18 mutant growth inhibition, hits give high values
Outline: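 Measured value is growth inhibition of a yeast strain bearing a DNA repair alteration, referenced to vehicle-treated cells.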

[16] = at 5.0 µM (retest, dose inferred, filed as 0.5)
[17] = at 50.0 µM (retest, dose inferred, filed as 5.0)

Measured: growth inhibition

CNC(=O)OCc1c(COC(=O)NC)c(-c2ccc(Cl)cc2)n2c1CCC2
inactive: [1]; at 1.2 µM -19% | [1]; at 3.7 µM -31% | [1]; at 11.0 µM -28% | [1]; at 33.0 µM -22% | [1]; at 100.0 µM 69% | [2]; at 1.2 µM -37% | [2]; at 3.7 µM -31% | [2]; at 11.0 µM -43% | [2]; at 33.0 µM -47% | [3]; at 1.2 µM -21% | [3]; at 3.7 µM -23% | [3]; at 11.0 µM -16% | [3]; at 33.0 µM -25% | [3]; at 100.0 µM -26% | [4]; at 1.2 µM -47% | [4]; at 3.7 µM -55% | [4]; at 11.0 µM -49% | [4]; at 33.0 µM -17% | [5]; at 1.2 µM -34% | [5]; at 3.7 µM -42% | [5]; [16] 21% | [5]; at 11.0 µM -40% | [5]; at 33.0 µM -30% | [5]; [17] 11% | [5]; at 50.0 µM 56.3% | [6]; at 1.2 µM -55% | [6]; at 3.7 µM -41% | [6]; [16] 0% | [6]; at 11.0 µM -37% | [6]; at 33.0 µM -36% | [6]; [17] 6% | [6]; at 50.0 µM 44.7% | [7]; at 1.2 µM -34% | [7]; at 3.7 µM -31% | [7]; at 11.0 µM -39% | [7]; at 33.0 µM 2% | [8]; [16] 33% | [8]; [17] 69% | [8]; at 50.0 µM 57.5% | [9]; at 1.2 µM -21% | [9]; at 3.7 µM -1% | [9]; at 11.0 µM -9% | [9]; at 33.0 µM -6% | [10]; [16] 30% | [10]; [17] 38% | [11]; at 1.2 µM -53% | [11]; at 3.7 µM -69% | [11]; [16] 36% | [11]; at 11.0 µM -55% | [11]; at 33.0 µM -17% | [11]; [17] 33% | [11]; at 50.0 µM 23% | [12]; at 1.2 µM -31% | [12]; at 3.7 µM -11% | [12]; at 11.0 µM -26% | [12]; at 33.0 µM -10% | [13]; at 1.2 µM -11% | [13]; at 3.7 µM -28% | [13]; at 11.0 µM -41% | [13]; at 33.0 µM -23% | [14]; [16] 4% | [14]; [17] 5% | [15]; at 1.2 µM -28% | [15]; at 3.7 µM -30% | [15]; at 11.0 µM -53% | [15]; at 33.0 µM -42%
active: [2]; at 100.0 µM 84% | [4]; at 100.0 µM 98% | [5]; at 100.0 µM 97% | [6]; at 100.0 µM 87% | [7]; at 100.0 µM 98% | [9]; at 100.0 µM 94% | [10]; at 50.0 µM 84% | [11]; at 100.0 µM 94% | [12]; at 100.0 µM 97% | [13]; at 100.0 µM 89% | [14]; at 50.0 µM 74.3% | [15]; at 100.0 µM 97%
